The results in this text go back to PubChem BioAssay (NCATS).

In assay [1] the target is Rap guanine nucleotide exchange factor 3 (Homo sapiens) (UniProt O95398). The assay is described as follows: Confirmatory qHTS for antagonist of cAMP-regulated guanine nucleotide exchange factor 3 (EPAC1) (AID 1645880). Further: nearly all actives have a fitted effect of over 55% in size.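 On activity, negative = inhibition: plate controls were DMSO only for no effect and full effect of the ATA control for full effect.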 The settings on record: EPAC1 Rap1B-BODIPY-GDP exchange, fluorescence; activity, negative = inhibition: at 115 µM (top of the series). A digest of the protocol:
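Nucleotide exchange uses 100 nM EPAC1, 250 nM RAP1B-BODIPY-GDP and 50 uM GDP, with compounds in a concentration-titration series. After 5 min at room temperature, fluorescence (480 nm ex/540 nm em) is read every 5 min for 30 min. Data are normalized to control ATA and DMSO.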

Assay [2] shares this target. The assay is described as follows: Confirmatory qHTS for agonist of cAMP-regulated guanine nucleotide exchange factor 3 (EPAC1) (AID 1645881). Further: nearly all actives have a fitted effect of over 75% in size.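 On activation: EPAC1 catalysed release of BODIPY-GDP from Rap1B seen as fluorescence loss; 100% = effect of cAMP agonist control.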 Background: Quantitative high-throughput screening tests each substance at several concentrations.
Assay [3] addresses Rap guanine nucleotide exchange factor 4 (Homo sapiens) (UniProt Q8WZA2). The experiment in a line: Confirmatory qHTS for agonist of cAMP-regulated guanine nucleotide exchange factor 4 (EPAC2) (AID 1645884). Further: nearly all actives have a fitted effect of over 65% in size. On activation: on the % scale 0 is the no-effect control and ±100 the full control effect.
The target is the same in assay [4]. The experiment in a line: Confirmatory qHTS for antagonist of cAMP-regulated guanine nucleotide exchange factor 4 (EPAC2) (AID 1645885). Further: nearly all actives have a fitted effect of over 25% in size.
Assay [5] has as its target Rap guanine nucleotide exchange factor 3 (Homo sapiens) (UniProt O95398). The assay is described as follows: Counterscreen qHTS for agonist of cAMP-regulated guanine nucleotide exchange factor 3 (EPAC1) (AID 1645889). Further: nearly all actives have a fitted effect of over 40% in size. On activation: % of control where 0% means no effect. In short, it runs like this: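 Rap1B–BODIPY-GDP (250 nM) with 50 uM GDP; compounds pin-transferred to 9.74 nM–152 uM final (activator) or from 7.32 nM upwards (inhibitor). Fluorescence Ex/Em 480/540 nm read at 5 and 30 min, then after adding cAMP or buffer, at room temperature.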

Assay [6] addresses Tumor susceptibility gene 101 protein (Homo sapiens) (UniProt Q99816). The assay is described as follows: qHTS Assay for Iinhibitors of HIV-1 Budding by Blocking the Interaction of PTAP/TSG101: Hit Validation (AID 651600). Further: nearly all actives have a fitted effect of over 70% in size. A digest of the protocol: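 Fluorescence polarization binding assay: Tsg101 binding domain (10 uM) mixed with compounds and FITC-labeled PTAP peptide (50 nM) in HEPES pH 7.5, 0.15 M NaCl, 0.01% Tween 20, EDTA, TCEP; 20 min at r.t.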

SMILES strings stand for the structures. Records with an inconclusive call do not appear. Values without a mark were called inactive. Active and inactive are the calls of the source. The call rests on the fitted dose curve; in most records, active means well fitted curve in the direction sought with a large enough effect; inconclusive means small, poorly fitted or top-dose-only effect, or another doubt; inactive means no such curve, though single readings can be large; an effect the other way counts as inactive or inconclusive.
Potency means the concentration at half of the fitted maximal effect.

Chain of Rap guanine nucleotide exchange factor 4 (Homo sapiens) (Q8WZA2 whole entry, looked up): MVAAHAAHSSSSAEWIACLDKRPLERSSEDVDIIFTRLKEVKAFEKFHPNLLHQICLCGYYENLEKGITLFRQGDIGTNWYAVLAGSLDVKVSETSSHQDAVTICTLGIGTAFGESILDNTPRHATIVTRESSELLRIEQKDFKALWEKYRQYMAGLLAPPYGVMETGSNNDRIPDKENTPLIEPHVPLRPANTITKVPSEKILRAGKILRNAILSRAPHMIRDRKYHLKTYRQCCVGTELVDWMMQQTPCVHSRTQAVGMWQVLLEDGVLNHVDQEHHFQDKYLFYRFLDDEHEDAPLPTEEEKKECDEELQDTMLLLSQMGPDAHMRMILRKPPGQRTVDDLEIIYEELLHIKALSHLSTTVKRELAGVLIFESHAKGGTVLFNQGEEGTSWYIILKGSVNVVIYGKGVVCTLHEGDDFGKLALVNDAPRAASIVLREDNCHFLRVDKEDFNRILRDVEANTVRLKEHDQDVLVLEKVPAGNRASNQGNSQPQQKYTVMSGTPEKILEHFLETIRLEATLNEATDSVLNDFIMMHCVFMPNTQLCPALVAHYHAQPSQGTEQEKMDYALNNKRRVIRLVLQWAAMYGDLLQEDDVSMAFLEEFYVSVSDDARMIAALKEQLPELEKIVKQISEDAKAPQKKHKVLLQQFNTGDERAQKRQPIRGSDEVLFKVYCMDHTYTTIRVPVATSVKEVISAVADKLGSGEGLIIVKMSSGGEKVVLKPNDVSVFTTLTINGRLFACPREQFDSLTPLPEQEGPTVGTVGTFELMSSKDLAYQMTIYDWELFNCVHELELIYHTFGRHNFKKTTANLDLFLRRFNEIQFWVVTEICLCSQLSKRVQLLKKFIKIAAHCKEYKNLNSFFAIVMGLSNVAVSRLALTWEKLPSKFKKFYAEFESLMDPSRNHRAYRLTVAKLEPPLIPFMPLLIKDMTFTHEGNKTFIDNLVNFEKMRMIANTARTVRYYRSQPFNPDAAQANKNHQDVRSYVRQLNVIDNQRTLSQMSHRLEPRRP
Chain of Rap guanine nucleotide exchange factor 3 (Homo sapiens) (O95398 whole entry, looked up): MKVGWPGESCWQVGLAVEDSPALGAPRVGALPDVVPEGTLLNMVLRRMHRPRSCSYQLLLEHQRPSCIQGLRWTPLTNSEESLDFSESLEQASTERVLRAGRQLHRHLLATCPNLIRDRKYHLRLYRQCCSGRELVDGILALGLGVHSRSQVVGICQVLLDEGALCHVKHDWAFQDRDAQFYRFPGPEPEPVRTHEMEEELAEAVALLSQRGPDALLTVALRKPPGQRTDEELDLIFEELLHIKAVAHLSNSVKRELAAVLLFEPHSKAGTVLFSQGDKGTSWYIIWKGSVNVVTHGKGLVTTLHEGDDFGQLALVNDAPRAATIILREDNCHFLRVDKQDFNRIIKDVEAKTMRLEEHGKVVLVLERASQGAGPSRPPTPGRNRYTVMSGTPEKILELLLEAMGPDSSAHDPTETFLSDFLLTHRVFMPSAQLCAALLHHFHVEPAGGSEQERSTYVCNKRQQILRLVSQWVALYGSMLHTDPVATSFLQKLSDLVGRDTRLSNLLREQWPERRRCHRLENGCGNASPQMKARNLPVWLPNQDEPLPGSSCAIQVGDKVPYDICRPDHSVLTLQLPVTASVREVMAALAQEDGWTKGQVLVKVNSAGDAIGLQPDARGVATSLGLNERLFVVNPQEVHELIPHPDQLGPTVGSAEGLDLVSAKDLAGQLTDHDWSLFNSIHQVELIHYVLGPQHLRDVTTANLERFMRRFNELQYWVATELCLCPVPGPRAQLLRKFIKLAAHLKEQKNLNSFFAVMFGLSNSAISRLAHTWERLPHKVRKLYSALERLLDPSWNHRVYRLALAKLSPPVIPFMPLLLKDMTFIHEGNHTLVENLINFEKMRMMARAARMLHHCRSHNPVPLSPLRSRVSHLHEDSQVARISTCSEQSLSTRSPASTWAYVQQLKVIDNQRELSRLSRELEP
Chain of Tumor susceptibility gene 101 protein (Homo sapiens) (Q99816 whole entry, looked up, the tested form may be a part): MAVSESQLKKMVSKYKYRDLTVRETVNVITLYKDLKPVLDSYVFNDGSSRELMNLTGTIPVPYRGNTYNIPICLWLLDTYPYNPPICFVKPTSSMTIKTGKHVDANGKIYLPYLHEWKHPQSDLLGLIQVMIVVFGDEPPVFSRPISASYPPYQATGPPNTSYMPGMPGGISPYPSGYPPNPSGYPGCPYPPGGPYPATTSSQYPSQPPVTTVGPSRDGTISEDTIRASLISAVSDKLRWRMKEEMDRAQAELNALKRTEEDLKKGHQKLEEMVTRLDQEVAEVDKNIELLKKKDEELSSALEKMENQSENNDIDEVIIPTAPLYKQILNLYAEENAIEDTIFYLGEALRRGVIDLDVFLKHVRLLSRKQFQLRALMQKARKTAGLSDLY

Regarding `Cc1cc(/C=C2\SC(=S)NC2=O)cc(C)c1O`, the Potency in assay [1] was 33.8 µM (active); in assay [4], 0.675 µM (active). The Potency result in assay [2], in assay [3] and in assay [5] was “inactive” throughout.
`C=CCn1c(SCC(=O)NC(N)=O)nnc1-c1cc2c(s1)CCC(CC)C2` (stereo unspecified): the Potency result in assay [1], in assay [2], in assay [3], in assay [4] and in assay [5] was “inactive” throughout.
As for `CCC(CC)C(=O)N1c2ccccc2C(C)(c2ccccc2)CC1(C)C` (stereo unspecified), the Potency result in assay [1], in assay [2], in assay [3], in assay [4] and in assay [5] was “inactive” each time.
As for `CCOc1nc(C)cc(C)c1S(=O)(=O)c1cccc(Cl)c1`, the Potency result in assay [1], in assay [2], in assay [3] and in assay [5] was “inactive” in each case. Moreover, the Potency in assay [4] was 19 µM (active).
Consider `Brc1ccc(N/N=C(/N=Nc2nn[nH]n2)c2ccccc2)cc1`, for which, in assay [1], the Potency is 33.8 µM (active). For the same compound, the Potency result in assay [2], in assay [3], in assay [4] and in assay [5] was “inactive” throughout.
As for `Cc1ccc(CNC(=O)c2c[nH]n3c(=O)c(Cc4ccc(F)cc4Cl)c(C)nc23)cc1`, in assay [1], the Potency is 67.5 µM (active). For the same compound, the Potency result in assay [2], in assay [3], in assay [4] and in assay [5] was “inactive” in each case.
With `COc1cc(NC(=O)c2ccnc(N)c2)cc(C(=O)Nc2cccc(C(F)(F)F)c2)c1`, the Potency in assay [1] was 42.6 µM (active). Moreover, the Potency entry in assay [2], in assay [3], in assay [4] and in assay [5] was “inactive” throughout.
For `Cc1ccc(C)c(-n2c(CCC(=O)O)ccc2-c2ccc(Cl)cc2)c1`, the Potency result in assay [1], in assay [2], in assay [3], in assay [4] and in assay [5] was “inactive” throughout.
Regarding `Cc1cc(OC(C)C(=O)NCc2ccccn2)c2c(C)c(Cc3ccccc3)c(=O)oc2c1` (stereo unspecified), the Potency in assay [1] is 47.8 µM (active). The Potency result in assay [2], in assay [3], in assay [4] and in assay [5] was “inactive” throughout.
For `COc1cc(CN2CCN(C(=O)CC(C)C)CC2)c([N+](=O)[O-])cc1OC`, the Potency entry in assay [1], in assay [2] and in assay [4] was “inactive” in each case. The activation in assay [3] was 2.13% [at 17.1 µM, percent relative to cAMP agonist control]; in assay [5], 8.51% [at 30.8 µM].
Regarding `Cc1ccc(CNC(=O)COc2ccc(C(=O)c3ccc(F)cc3)cc2)cc1`, the Potency result in assay [1], in assay [2], in assay [3], in assay [4] and in assay [5] was “inactive” throughout.
As for `CCCOc1ccc(/C(O)=C2/C(=O)C(=O)N(c3ccccn3)C2c2ccc(OC)cc2)cc1C` (stereo unspecified), the Potency in assay [1] was 33.8 µM (active). In addition, the Potency result in assay [2], in assay [3], in assay [4] and in assay [5] was “inactive” in each case.
`Cc1nc2c(C(=O)NCCC3=CCCCC3)c[nH]n2c(=O)c1Cl`: the Potency in assay [1] was 75.7 µM (active); in assay [4] it was 6.75 µM (active). For the same compound, the Potency result in assay [2], in assay [3] and in assay [5] was “inactive” in each case.
Consider `COc1ccc(-c2c(-c3ccccc3OC)oc3ccccc23)cn1`, for which the Potency result in assay [1], in assay [2] and in assay [4] was “inactive” in each case. The activation in assay [3] was 1.88% [at 17.1 µM, percent relative to cAMP agonist control]; in assay [5], 7.21% [at 30.8 µM].
Take `CCC(=O)NC(c1ccc(C)cc1)c1ccc2cccnc2c1O` (stereo unspecified): the Potency entry in assay [1], in assay [2], in assay [3] and in assay [5] was “inactive” each time. Further, in assay [4], the Potency was 5.36 µM (active).
With `Cc1cc(Nc2ncc(Cl)cc2Cl)n(-c2ccccc2C)n1`, the Potency result in assay [1], in assay [2], in assay [3] and in assay [5] was “inactive” throughout. The Potency in assay [4] is 16.9 µM (active).
`CCOc1ccc(/C=C2\SC(=S)N(NS(=O)(=O)c3ccc(C)cc3)C2=O)cc1OC`: in assay [1], the Potency was 56.2 µM (active). Moreover, the Potency entry in assay [2] and in assay [4] was “inactive” in each case. Further, the activation in assay [3] was 5.33% [at 17.1 µM, percent relative to cAMP agonist control]; in assay [5] it was -1.1% [at 30.8 µM].
With `COC(=O)Cc1c(C)c2ccc(OC(=O)c3ccco3)cc2oc1=O`, the Potency entry in assay [1], in assay [2] and in assay [4] was “inactive” in each case. For the same compound, the activation is 7.89% [at 17.1 µM, percent relative to cAMP agonist control] in assay [3] and 4.06% [at 30.8 µM] in assay [5].
In the case of `C/C=C/C(=O)Nc1cccc(C2=NOC3(C2)C[C@@H](C(N)=O)N(C(=O)/C(C)=C/C)C3)c1` (stereo partly specified), the Potency result in assay [1], in assay [2], in assay [3], in assay [4] and in assay [5] was “inactive” throughout.
Regarding `CCn1c(O)c(/C=N/N=C/c2ccc(OC)cc2)c2cc(C3=NNC(=O)CC3)ccc21`, the Potency result in assay [1], in assay [4] and in assay [5] was “inactive” each time. Also, the Potency was 89.1 µM (active) in assay [2] and 100 µM (active) in assay [3].
For the compound `C=CCN(CC=C)Cc1cc(=O)oc2cc(OC)c(Cl)cc12`, the Potency result in assay [1], in assay [2] and in assay [4] was “inactive” each time. Besides, the activation is 3.78% [at 17.1 µM, percent relative to cAMP agonist control] in assay [3] and 20.9% [at 30.8 µM] in assay [5].
Turning to `CC(=O)Nc1ccc(N2C(=O)c3cccc4c(O)ccc(c34)C2=O)cc1`, the Potency is 2.31 µM (active) in assay [6], 79.4 µM (active) in assay [2], 112 µM (active) in assay [3] and 39.8 µM (active) in assay [5]. Besides, the Potency entry in assay [1] and in assay [4] was “inactive” each time.
In the case of `C=CCn1cc(C(=O)NCCCOC)c(=O)c2cc(S(=O)(=O)N(CC)CC)ccc21`, the Potency result in assay [1], in assay [2], in assay [3], in assay [4] and in assay [5] was “inactive” throughout.
For the compound `CCOC(=O)N1CCC2CC1c1cc(-c3cccc(OC)c3)ccc12` (stereo unspecified), the Potency entry in assay [1], in assay [2], in assay [3], in assay [4] and in assay [5] was “inactive” in each case.
Take `CC(C)(C)OC(=O)N1CCN(C(=O)c2[nH]c(C(F)(F)F)nc2-c2ccccc2)CC1`: the Potency entry in assay [1], in assay [2], in assay [3], in assay [4] and in assay [5] was “inactive” in each case.
For the compound `CCc1ccc([C@@H]2CC=C(C(=O)O)[C@H](c3ccc(C(C)(C)C)cc3)N2S(=O)(=O)c2ccc(C)cc2)cc1`, the Potency in assay [1] and in assay [4] was 37.9 µM (active) in each case. The Potency entry in assay [2], in assay [3] and in assay [5] was “inactive” each time.
